Rows were chosen to be rich in hits. Some 8.7% of all compounds tested hit in one or more screens of this group.
AMA1-RON2 inh: disrupts binding of P. falciparum AMA1 to RON2; AlphaScreen AMA1-biotinylated RON2 peptide binding; Potency, µM (series often up to 58.2 µM), most hits filed as inhibitors; 360,000 compounds, 0.2% hits; AID 720542; also: nearly all actives have a fitted effect of over 45% in size
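AMA1 (3D7) with his tag at 25 nM final met compounds first, then biotinylated RON2 peptide at 25 nM; detection used donor plus acceptor beads, 10 µg/mL apiece, read by AlphaScreen after 30 min at room temperature.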
VACV Venus inh: inhibitors of vaccinia virus (Venus reporter); Vaccinia virus Venus reporter expression, fluorescence; Potency, µM (series often up to 36.5 µM), most hits filed as inhibitors; 330,000 compounds, 0.46% hits; AID 720580; calls by dose curve; tested in A549 cells; also: nearly all actives have a fitted effect of over 30% in size
Vaccinia mCherry: vaccinia inhibition (mCherry reporter) | Vaccinia virus mCherry reporter infection, fluorescence | Potency, µM (top dose mostly 36.5 µM), most hits filed as inhibitors | 310,000 compounds, 0.63% hits; calls by dose curve; tested in A549 cells; also: nearly all actives have a fitted effect of over 35% in size
Pf growth 96h: P. falciparum growth inhibition at 96 hour, primary screen for plastid delayed-death inhibitors; 320,000 compounds, 6.9% hits; Potency, µM (highest dose often 28.7 µM), most hits filed as inhibitors; P. falciparum luciferase reporter growth, 96 h
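Erythrocytes infected with luciferase-expressing P. falciparum were dispensed at 2% hematocrit and 0.05% parasitemia (final), then incubated with compounds 96 hours at 37 C in 5% CO2. Luminescence after detection reagent addition reported growth.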
Pf growth 48h: inhibits P. falciparum growth in the first generation, 48 h | Potency, µM (top dose mostly 28.7 µM), usual class: inhibitors | AID 504832 | 310,000 compounds, 5.9% hits | P. falciparum luciferase growth in erythrocytes, 48 h
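Firefly luciferase activity from engineered P. falciparum reports growth; inhibitors lower the luminescent signal. Cultures contained 2% hematocrit erythrocytes at 0.1% final parasitemia.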
Each line names hits and unclear results; the compound was inactive in the other large screens. Unless noted, calls follow the shape of the dose curve; as a rule, active = well fitted curve in the direction sought with a large enough effect; inconclusive = small, poorly fitted or top-dose-only effect, or another doubt; inactive = no such curve, though single readings can be large; an effect the other way counts as inactive or inconclusive.

CCC(=O)NC(c1ccc(C)cc1)c1ccc2cccnc2c1O (stereo unspecified)	VACV Venus inh inconclusive, Vaccinia mCherry inconclusive, Pf growth 48h 4.65µM
O=C(CCSc1ccccc1)Nc1ccc(S(=O)(=O)N2CCOCC2)cc1	none (no result: Pf growth 48h)
C#CCOCCOCCOCCNc1nc(N2CCN(C(=O)CCCCCCCCCCNC(=O)[C@H]([C@@H](C)CC)n3cc(CCCCN=C(N)N)nn3)CC2)nc(N2CCN(C(=O)CCCCCCCCCCNC(=O)[C@@H]([C@H](C)O)n3cc(C)nn3)CC2)n1	AMA1-RON2 inh inconclusive, VACV Venus inh inconclusive, Vaccinia mCherry inconclusive, Pf growth 96h inconclusive, Pf growth 48h 1.9µM
COc1ccc(NC(=O)c2sc3nc(N4CCOCC4)c4c(c3c2N)CC(C)(C)OC4)c(OC)c1	Pf growth 96h 1.7µM, Pf growth 48h inconclusive
Cn1c(=O)n(C/C=C/c2ccccc2)c(=O)c2c1nc1n2CCCN1c1ccc(F)cc1	Pf growth 96h inconclusive, Pf growth 48h 12µM (no result: VACV Venus inh, Vaccinia mCherry)
COc1cccc(N2CCN(C(=O)C3CCC(=O)N(C4CCCCCC4)C3)CC2)c1 (stereo unspecified)	Pf growth 96h inconclusive, Pf growth 48h 8.28µM
CCOc1ccccc1C1C2=C(COC2=O)Nc2cc3c(cc21)OCO3 (stereo unspecified)	VACV Venus inh inconclusive, Vaccinia mCherry inconclusive, Pf growth 96h 10µM, Pf growth 48h inconclusive
COc1ccc(CCNC(=O)c2c(C)nc3ccccn23)cc1	Pf growth 96h 12µM, Pf growth 48h inconclusive
COC(=O)Cn1ccc2cc(S(=O)(=O)N3CCCCC3)ccc21	Pf growth 96h 5.9µM
Cc1ccc(-c2cc(C(=O)Nc3nccs3)c3ccccc3n2)o1	Pf growth 96h 9.28µM, Pf growth 48h inconclusive
CCOCCCNC(=O)Cc1ccc(-n2c(CC)nc3cccnc32)cc1	Pf growth 96h inconclusive (no result: VACV Venus inh, Vaccinia mCherry)
COC(=O)c1cc(Cl)c(NC(=O)c2cc(OC)c(OC)c(OC)c2)cc1OC	none
Cc1ccsc1C(=O)C1CCCN(Cc2cccn2-c2ccc(Cl)cn2)C1 (stereo unspecified)	Pf growth 96h inconclusive, Pf growth 48h 3.7µM (no result: VACV Venus inh, Vaccinia mCherry)
Cn1cccc1Cc1nnc(SCC(=O)N2CCc3ccccc32)n1CCc1ccccc1	Pf growth 96h inconclusive, Pf growth 48h 13µM
Cc1nc2ccc([N+](=O)[O-])cc2[nH]1	AMA1-RON2 inh inconclusive
Cc1ccc(-n2ncc(C(=O)NCCCN3CCCCC3)c2C2CCN(C(=O)OC(C)(C)C)CC2)c(C)c1	none (no result: AMA1-RON2 inh, Pf growth 96h, Pf growth 48h)
Cc1ccc(-c2nn(-c3ccccc3)cc2C(=O)N2CCOCC2)cc1	Pf growth 96h 2.3µM (no result: VACV Venus inh, Vaccinia mCherry)
CCC1=C(OC(=O)N(CC)CC)N2C(=O)OC(=NCC(=O)OC)[C@]2(C)[C@H]2C1=CC[C@H]1C(=O)N(CC(=O)OC)C(=O)[C@H]12	none
Cc1ccc(C2Nc3ccc4ccccc4c3C3=C2C(=O)CC(C)(C)C3)o1 (stereo unspecified)	Pf growth 96h inconclusive, Pf growth 48h 14.7µM (no result: VACV Venus inh, Vaccinia mCherry)
CN(C)c1ccc(/C=C/c2ccnc3ccc(O)cc23)cc1	none (no result: AMA1-RON2 inh, Pf growth 96h, Pf growth 48h)
CCCN1C(=O)C(NC(=O)c2ccccc2OC)(C(F)(F)F)C(C(=O)OC)=C1C (stereo unspecified)	none (no result: AMA1-RON2 inh, Pf growth 96h, Pf growth 48h)
O=C(c1cccc(NS(=O)(=O)c2ccccc2)c1)N1CCCC1	none (no result: VACV Venus inh, Vaccinia mCherry)
Cc1ccc(O)c(C2=NNC(O)(C(F)(F)F)C2)c1 (stereo unspecified)	VACV Venus inh inconclusive, Pf growth 48h 13.1µM (no result: Pf growth 96h)
C[C@@H]1[C@H](c2ccccc2)OCCS(=O)(=O)N1Cc1ccccc1F	none (no result: AMA1-RON2 inh, Pf growth 96h, Pf growth 48h)
Cc1csc(SCC(=O)N2CCOc3ccc(C(O)C4CCCCC4)cc3C2)n1 (stereo unspecified)	none (no result: AMA1-RON2 inh, Pf growth 96h, Pf growth 48h)
CCn1cc(C(=O)O)c(=O)c2cnc(N3CCN(C(=S)Nc4ccc(F)cc4)CC3)nc21	Pf growth 96h 0.928µM, Pf growth 48h inconclusive (no result: VACV Venus inh, Vaccinia mCherry)
CC(C)(C)C(=O)CN1C(=O)NC(c2ccccc2)(c2ccccc2)C1=O	Pf growth 96h inconclusive, Pf growth 48h inconclusive
COc1cccc(-n2cc(C(=O)Nc3cc(OC)c(OC)c(OC)c3)c3ccccc3c2=O)c1	none (no result: AMA1-RON2 inh, Pf growth 96h, Pf growth 48h)
CCOC(=O)c1c(C)c(-c2ccccc2)n(CC(=O)Nc2cccc(F)c2)c1C	none (no result: AMA1-RON2 inh, Pf growth 96h, Pf growth 48h)
Cc1cc(C)c(NC(=O)CSc2ncc(S(=O)(=O)c3ccc(C(C)(C)C)cc3)c(=O)[nH]2)c(C)c1	none (no result: AMA1-RON2 inh, Pf growth 96h, Pf growth 48h)
O=C(CCn1c(=O)c2sccc2n(CC(=O)Nc2ccccc2)c1=O)NCc1ccccc1Cl	none (no result: AMA1-RON2 inh, Pf growth 96h, Pf growth 48h)
Cc1cc(C)cc(-c2nc(-c3ccncc3)no2)c1	Pf growth 96h inconclusive (no result: Pf growth 48h)
Cc1ccc2c(c1)CC1(CN2C)C(=O)OC(C)(C)OC1=O	VACV Venus inh 10µM, Vaccinia mCherry 7.1µM (no result: Pf growth 96h)
CCOC(=O)c1c(C(=O)OCC)c(C)n(CCc2ccccc2)c1C	Pf growth 96h 9.3µM, Pf growth 48h inconclusive
CC(=O)N1c2ccccc2CC1C(=O)N1CCN(c2cccc(C)c2C)CC1 (stereo unspecified)	none (no result: AMA1-RON2 inh, Pf growth 96h, Pf growth 48h)
CCc1ccc(C2=C(C)C(N3CCC(C(=O)Nc4ccc(F)cc4)CC3)=NS2(=O)=O)cc1	none (no result: AMA1-RON2 inh, Pf growth 96h, Pf growth 48h)
CCOC(=O)c1c(NC(=O)Cc2ccccc2)sc2c1CCN(CC)C2	Pf growth 96h inconclusive, Pf growth 48h inconclusive
COc1cccc(CNc2ccc(F)c([N+](=O)[O-])c2)c1O	none
COc1ccc(-c2ccoc2)cc1[C@H]1[C@H]2C=CC[C@@H](C)[C@@H]2C(=O)N1Cc1ccccc1	VACV Venus inh inconclusive, Vaccinia mCherry inconclusive, Pf growth 96h inconclusive, Pf growth 48h 10µM
Cc1ccc(CCNC(=O)CCCn2nc(C)c3c(C)n(-c4ccccc4)nc3c2=O)cc1	none (no result: AMA1-RON2 inh, Pf growth 96h, Pf growth 48h)
CCOc1ccc(N(C)S(=O)(=O)c2ccc(C)c(C(=O)Nc3nnc(C4CC4)s3)c2)cc1	Pf growth 96h inconclusive, Pf growth 48h 4.15µM (no result: VACV Venus inh, Vaccinia mCherry)
CN(c1ccc(C(=O)Nc2cccc(O)c2)cc1)S(=O)(=O)c1ccccc1	none
CCc1ccc(OCC(=O)Nc2ncn[nH]2)c(Br)c1	none (no result: AMA1-RON2 inh, Pf growth 96h, Pf growth 48h)
C=CCn1c(SCc2csc(C)n2)nc2sc3c(c2c1=O)CCCC3	none (no result: Pf growth 48h)
O=C(COc1ccccc1-c1ccccc1)N/N=C/c1ccc2ccccc2c1	VACV Venus inh inconclusive, Pf growth 96h 2.33µM
CCCCCCNC(=O)c1cccc(-c2ccc(C)c3ccccc23)n1	Pf growth 96h inconclusive, Pf growth 48h inconclusive
CCOC(=O)c1c(C)nn(Cc2ccccc2)c1N	Pf growth 96h 5.2µM
CC(=O)Nc1cc(C(=O)N2CCCC2)ccc1S(=O)(=O)c1ccc(C)cc1	Pf growth 96h 1.2µM (no result: Vaccinia mCherry)
CC1(OC(=O)C2CCCC2)C(=O)C=C2C=C(c3ccsc3)N(Cc3ccco3)C=C2C1=O (stereo unspecified)	Pf growth 96h 13µM, Pf growth 48h 12µM
O=c1cc(N2CCN(Cc3ccccc3)CC2)[nH]c(=O)n1Cc1ccc(F)cc1	Pf growth 96h 3.7µM (no result: VACV Venus inh, Vaccinia mCherry)
COc1ccccc1CNC(=O)c1ccc2nc(N3CCCCC3)sc2c1	none (no result: AMA1-RON2 inh, Pf growth 96h, Pf growth 48h)
CC1=C(C(N)=O)C(c2cccs2)n2nc(-c3cccc(C)c3)nc2N1 (stereo unspecified)	Pf growth 96h 10.4µM
Fc1ccc2[nH]c3c(N4CCN(c5ccccc5)CC4)ncnc3c2c1	VACV Venus inh inconclusive, Vaccinia mCherry inconclusive, Pf growth 96h 11.7µM, Pf growth 48h 13.1µM
